Results on seven molecules are retold here after ChEMBL document CHEMBL2218924, “A broad activity screen in support of a chemogenomic map for kinase signalling research and drug discovery” (Biochem J, 2013).

The target of experiment [1] is T1, CDK9/cyclin T1 (Homo sapiens) (UniProt O60563+P50750). The note with it: at 1 µM.
Experiment [2] addresses T1, CDK9/cyclin T1 (Homo sapiens). The note with it: at 10 µM.
Experiment [3] concerns the target T2, Serine/threonine-protein kinase Chk1 (Homo sapiens) (UniProt O14757).
T2 sequence (whole entry): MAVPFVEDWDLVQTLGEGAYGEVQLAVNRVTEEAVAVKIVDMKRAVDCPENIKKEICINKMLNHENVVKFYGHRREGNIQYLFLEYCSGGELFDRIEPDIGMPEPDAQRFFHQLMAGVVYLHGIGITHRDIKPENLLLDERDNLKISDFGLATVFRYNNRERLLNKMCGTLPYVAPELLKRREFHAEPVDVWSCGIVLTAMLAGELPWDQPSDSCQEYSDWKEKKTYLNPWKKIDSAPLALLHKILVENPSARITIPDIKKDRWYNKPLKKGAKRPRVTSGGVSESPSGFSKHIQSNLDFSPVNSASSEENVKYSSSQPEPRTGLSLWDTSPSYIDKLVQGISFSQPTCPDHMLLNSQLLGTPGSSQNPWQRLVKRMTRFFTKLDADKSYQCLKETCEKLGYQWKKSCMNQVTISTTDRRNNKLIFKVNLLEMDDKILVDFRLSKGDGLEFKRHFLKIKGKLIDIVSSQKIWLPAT
The note with it: at 1 µM.

Experiment [4] deals with T2, Serine/threonine-protein kinase Chk1 (Homo sapiens). The note with it: at 10 µM.
Experiment [5] deals with Serine/threonine-protein kinase Chk2 (Homo sapiens) (UniProt O96017). Conditions: at 1 µM.
For experiment [6] the target is unchanged. Conditions: at 10 µM.
The target of experiment [7] is Casein kinase I isoform gamma-1 (Homo sapiens) (UniProt Q9HCP0). Conditions: at 1 µM.
Experiment [8] shares this target. The note with it: at 10 µM.
Experiment [9] concerns the target Casein kinase I isoform delta (Homo sapiens) (UniProt P48730). Conditions: at 1 µM.
The target is the same in experiment [10]. The note with it: at 10 µM.
Experiment [11] has as its target T3, Casein kinase II (Homo sapiens) (UniProt P67870+P68400+P19784). Conditions: at 1 µM.
For experiment [12], the target named is T3, Casein kinase II (Homo sapiens). The note with it: at 10 µM.
Experiment [13] concerns the target Casein kinase II subunit alpha' (Homo sapiens) (UniProt P19784). Conditions: at 1 µM.
For experiment [14] the target is unchanged. Conditions: at 10 µM.
In experiment [15] the target is Dual specificity protein kinase CLK2 (Homo sapiens) (UniProt P49760). Conditions: at 1 µM.
The target is the same in experiment [16]. Conditions: at 10 µM.
In experiment [17] the target is Dual specificity protein kinase CLK3 (Homo sapiens) (UniProt P49761). Conditions: at 1 µM.
For experiment [18] the target is unchanged. The note with it: at 10 µM.
Experiment [19] has as its target Tyrosine-protein kinase CSK (Homo sapiens) (UniProt P41240). The note with it: at 1 µM.
For experiment [20] the target is unchanged. Conditions: at 10 µM.

One may read the residual activity as the signal under treatment as a percentage of the control signal.

Sequence of Serine/threonine-protein kinase Chk2 (Homo sapiens) (O96017 whole entry): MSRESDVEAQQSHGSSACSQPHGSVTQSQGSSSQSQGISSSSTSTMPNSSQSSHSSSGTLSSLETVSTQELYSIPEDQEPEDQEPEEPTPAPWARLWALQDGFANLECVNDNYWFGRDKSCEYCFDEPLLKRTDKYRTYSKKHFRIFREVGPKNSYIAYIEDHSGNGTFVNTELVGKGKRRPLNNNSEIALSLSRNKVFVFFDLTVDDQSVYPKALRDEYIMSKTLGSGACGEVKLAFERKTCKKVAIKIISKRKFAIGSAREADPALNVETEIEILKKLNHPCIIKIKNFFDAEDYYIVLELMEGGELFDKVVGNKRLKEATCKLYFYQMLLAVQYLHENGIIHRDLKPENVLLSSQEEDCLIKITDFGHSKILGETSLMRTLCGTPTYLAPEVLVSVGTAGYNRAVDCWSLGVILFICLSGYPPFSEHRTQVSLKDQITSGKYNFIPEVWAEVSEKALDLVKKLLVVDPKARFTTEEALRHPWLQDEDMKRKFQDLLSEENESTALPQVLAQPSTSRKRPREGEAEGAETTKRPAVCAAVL
Sequence of Casein kinase I isoform delta (Homo sapiens) (P48730 whole entry, looked up, canonical isoform): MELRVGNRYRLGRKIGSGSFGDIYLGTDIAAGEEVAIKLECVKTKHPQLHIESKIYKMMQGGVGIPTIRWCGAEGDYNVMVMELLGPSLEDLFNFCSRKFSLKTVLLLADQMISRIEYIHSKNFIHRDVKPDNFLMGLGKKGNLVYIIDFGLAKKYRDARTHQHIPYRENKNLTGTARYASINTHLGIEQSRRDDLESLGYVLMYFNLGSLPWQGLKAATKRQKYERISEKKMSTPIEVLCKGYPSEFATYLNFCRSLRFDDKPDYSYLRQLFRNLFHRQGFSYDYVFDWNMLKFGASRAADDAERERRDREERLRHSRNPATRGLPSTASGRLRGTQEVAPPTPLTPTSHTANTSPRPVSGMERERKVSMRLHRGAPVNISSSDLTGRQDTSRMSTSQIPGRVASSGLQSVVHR
Sequence of Dual specificity protein kinase CLK3 (Homo sapiens) (P49761 whole entry, looked up): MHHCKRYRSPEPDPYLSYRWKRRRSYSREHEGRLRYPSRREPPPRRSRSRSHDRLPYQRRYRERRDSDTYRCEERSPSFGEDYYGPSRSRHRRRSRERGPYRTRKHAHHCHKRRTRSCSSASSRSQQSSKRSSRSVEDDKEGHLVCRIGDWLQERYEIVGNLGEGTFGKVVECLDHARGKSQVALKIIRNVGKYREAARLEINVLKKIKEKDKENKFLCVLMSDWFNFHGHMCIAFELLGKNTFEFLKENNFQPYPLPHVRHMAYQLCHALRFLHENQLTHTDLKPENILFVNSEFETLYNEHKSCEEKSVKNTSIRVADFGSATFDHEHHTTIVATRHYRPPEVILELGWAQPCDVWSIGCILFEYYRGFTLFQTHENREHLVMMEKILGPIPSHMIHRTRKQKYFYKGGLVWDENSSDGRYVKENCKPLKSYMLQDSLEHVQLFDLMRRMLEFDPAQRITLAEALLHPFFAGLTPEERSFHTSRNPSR
T3 sequence (P19784 whole entry, looked up): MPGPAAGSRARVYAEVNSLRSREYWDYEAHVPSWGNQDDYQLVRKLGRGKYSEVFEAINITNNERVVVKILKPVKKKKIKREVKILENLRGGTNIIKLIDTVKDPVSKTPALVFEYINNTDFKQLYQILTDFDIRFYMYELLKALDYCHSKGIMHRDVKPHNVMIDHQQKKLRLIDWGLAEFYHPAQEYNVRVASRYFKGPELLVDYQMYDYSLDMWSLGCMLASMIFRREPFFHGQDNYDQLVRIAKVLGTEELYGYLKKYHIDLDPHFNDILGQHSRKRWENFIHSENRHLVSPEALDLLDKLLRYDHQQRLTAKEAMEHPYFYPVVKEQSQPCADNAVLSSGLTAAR
T3 sequence (P67870 whole entry, looked up): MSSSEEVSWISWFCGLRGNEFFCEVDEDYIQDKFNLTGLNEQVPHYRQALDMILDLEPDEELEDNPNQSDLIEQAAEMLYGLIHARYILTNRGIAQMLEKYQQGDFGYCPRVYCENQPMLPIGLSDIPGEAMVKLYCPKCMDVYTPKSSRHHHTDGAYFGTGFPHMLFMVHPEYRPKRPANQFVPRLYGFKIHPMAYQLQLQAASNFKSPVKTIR
T3 sequence (P68400 whole entry, looked up): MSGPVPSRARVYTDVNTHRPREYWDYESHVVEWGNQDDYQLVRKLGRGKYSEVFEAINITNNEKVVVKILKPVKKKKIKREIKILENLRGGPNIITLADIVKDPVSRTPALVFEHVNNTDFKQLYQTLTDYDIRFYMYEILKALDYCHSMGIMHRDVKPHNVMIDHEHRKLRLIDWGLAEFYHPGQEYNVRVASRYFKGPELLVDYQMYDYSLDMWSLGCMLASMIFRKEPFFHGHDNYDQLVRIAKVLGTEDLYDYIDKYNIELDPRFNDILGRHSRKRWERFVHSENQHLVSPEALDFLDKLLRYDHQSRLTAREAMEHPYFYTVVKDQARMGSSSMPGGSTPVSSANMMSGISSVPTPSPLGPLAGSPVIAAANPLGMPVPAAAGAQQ
Sequence of Casein kinase II subunit alpha' (Homo sapiens) (P19784 whole entry, looked up): as the sequence (P19784 whole entry, looked up) above
Sequence of Tyrosine-protein kinase CSK (Homo sapiens) (P41240 2-450 limits assumed): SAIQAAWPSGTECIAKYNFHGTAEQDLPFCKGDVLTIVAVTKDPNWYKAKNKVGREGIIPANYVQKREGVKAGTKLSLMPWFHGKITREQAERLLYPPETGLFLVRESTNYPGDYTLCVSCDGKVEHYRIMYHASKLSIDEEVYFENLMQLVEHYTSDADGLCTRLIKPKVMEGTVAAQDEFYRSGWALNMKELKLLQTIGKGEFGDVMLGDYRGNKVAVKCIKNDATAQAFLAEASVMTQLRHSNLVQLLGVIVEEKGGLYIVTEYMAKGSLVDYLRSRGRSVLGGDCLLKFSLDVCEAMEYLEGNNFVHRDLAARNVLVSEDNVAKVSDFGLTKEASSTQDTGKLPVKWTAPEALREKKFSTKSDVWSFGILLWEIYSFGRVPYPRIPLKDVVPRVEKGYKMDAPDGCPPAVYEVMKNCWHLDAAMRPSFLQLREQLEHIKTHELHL
Sequence of Dual specificity protein kinase CLK2 (Homo sapiens) (P49760 whole entry, looked up): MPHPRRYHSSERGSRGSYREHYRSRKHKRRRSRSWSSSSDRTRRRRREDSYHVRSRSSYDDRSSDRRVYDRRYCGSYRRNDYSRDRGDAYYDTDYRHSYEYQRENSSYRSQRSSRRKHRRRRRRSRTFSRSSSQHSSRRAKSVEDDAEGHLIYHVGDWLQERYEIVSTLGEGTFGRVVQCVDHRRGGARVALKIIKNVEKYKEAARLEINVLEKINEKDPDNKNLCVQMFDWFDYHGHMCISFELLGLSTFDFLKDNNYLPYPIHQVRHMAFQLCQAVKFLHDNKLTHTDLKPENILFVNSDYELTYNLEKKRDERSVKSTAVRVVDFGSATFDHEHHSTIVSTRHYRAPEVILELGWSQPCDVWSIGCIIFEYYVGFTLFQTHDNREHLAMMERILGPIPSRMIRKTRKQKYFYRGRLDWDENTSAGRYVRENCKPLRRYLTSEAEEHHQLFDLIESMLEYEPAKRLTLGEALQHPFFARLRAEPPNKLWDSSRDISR
Sequence of Casein kinase I isoform gamma-1 (Homo sapiens) (Q9HCP0 whole entry, looked up, canonical isoform): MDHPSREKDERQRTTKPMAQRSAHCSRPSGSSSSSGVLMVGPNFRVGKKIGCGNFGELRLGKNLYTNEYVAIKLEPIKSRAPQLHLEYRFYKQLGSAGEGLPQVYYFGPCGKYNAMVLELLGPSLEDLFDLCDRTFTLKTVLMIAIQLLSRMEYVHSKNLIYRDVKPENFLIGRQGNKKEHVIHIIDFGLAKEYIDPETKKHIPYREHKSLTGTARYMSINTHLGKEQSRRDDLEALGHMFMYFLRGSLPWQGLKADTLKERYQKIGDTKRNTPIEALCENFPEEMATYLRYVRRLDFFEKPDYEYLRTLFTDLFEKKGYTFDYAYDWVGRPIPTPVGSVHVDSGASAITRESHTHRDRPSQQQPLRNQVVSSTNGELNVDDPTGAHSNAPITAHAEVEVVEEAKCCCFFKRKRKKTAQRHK

With `Oc1c2ccccc2c2c3c(cccc13)N=N2`, the residual activity in [1] is 96%; in experiment [2] it was 55%; in experiment [3], 72%; in [4] it was 32%; in experiment [5], 29%; in [6], 2%. The residual activity in experiment [7] was found to be 99%; in experiment [8], 48%; in experiment [9], 5%; in [10], 1%; in experiment [11], 60%; in experiment [12], 19%. Besides, the residual activity is 59% in experiment [13]; 18% in experiment [14]; 36% in [15]; 21% in experiment [16]; 72% in experiment [17]; 34% in experiment [18]. Besides, the figures for the residual activity in experiment [19] and in experiment [20] were 105% and 93%, respectively.
In the case of `Oc1n[nH]c2nnc(-c3c(-c4ccccc4)nn4ccccc34)cc12`, the residual activity was 90% in experiment [1]; 99% in experiment [2]; 93% in experiment [3]; 81% in [4]; 19% in experiment [5]; 11% in [6]. The residual activity in [7] is 94%; in [8] it was 83%; in experiment [9], 84%; in [10], 54%; in experiment [11], 92%; in experiment [12], 82%. The residual activity came to 110% in experiment [13]; 91% in experiment [14]; 114% in experiment [15]; 118% in experiment [16]; 85% in experiment [17]; 96% in experiment [18]. Moreover, the residual activity came out at 93% in experiment [19] and 84% in [20].
On to `Cn1cnc2cc3c(Nc4cccc(Br)c4)ncnc3cc21`, for which the residual activity in [1] worked out at 108%; in [2] it was 93%; in [3] it was 95%; in experiment [4] it was 92%; in experiment [5], 89%; in [6], 56%. The residual activity in [7] turned out to be 84%; in [8] it was 81%; in experiment [9], 87%; in experiment [10], 64%; in [11], 87%; in [12] it was 119%. Moreover, the residual activity in experiment [13] is 126%; in [14], 89%; in experiment [15], 106%; in experiment [16], 75%; in experiment [17], 91%; in [18], 112%. Besides, the residual activity amounted to 105% in [19] and 97% in experiment [20].
Take `COc1ccc(CNc2nc(N(CCO)CCO)nc3c2ncn3C(C)C)cc1`: the residual activity in experiment [1] is 29%; in experiment [2], 0%; in experiment [3], 93%; in experiment [4], 87%; in experiment [5], 77%; in experiment [6] it was 33%. Also, the residual activity amounted to 67% in experiment [7]; 29% in experiment [8]; 40% in experiment [9]; 6% in experiment [10]; 96% in [11]; 101% in experiment [12]. Further, the residual activity in experiment [13] is 100%; in experiment [14], 107%; in experiment [15], 48%; in experiment [16], 18%; in experiment [17] it was 87%; in experiment [18], 62%. Moreover, the residual activity amounted to 106% in [19] and 96% in experiment [20].
Take `CCN(CC)CCCCN1c2ccccc2Oc2ccc(Cl)cc21`: the residual activity in [1] came to 108%; in experiment [2], 108%; in experiment [3] it was 99%; in [4], 103%; in experiment [5], 94%; in experiment [6] it was 103%. Also, the residual activity in experiment [7] is 102%; in experiment [8] it was 103%; in experiment [9] it was 95%; in experiment [10], 96%; in experiment [11], 104%; in experiment [12], 103%. Further, the residual activity in experiment [13] came to 137%; in experiment [14], 101%; in [15] it was 117%; in experiment [16], 127%; in experiment [17], 89%; in experiment [18], 92%. For the same molecule, the residual activity in [19] came to 113%; in experiment [20], 102%.
With `Oc1ccc(Nc2nc(-c3ccc(Cl)cc3)cs2)cc1`, the residual activity in experiment [1] was found to be 104%; in [2], 99%; in experiment [3], 99%; in experiment [4], 104%; in [5], 64%; in experiment [6] it was 40%. The residual activity in experiment [7] was found to be 113%; in [8] it was 98%; in experiment [9], 79%; in [10], 72%; in experiment [11], 101%; in experiment [12] it was 97%. Also, the residual activity stood at 100% in experiment [13]; 99% in experiment [14]; 118% in experiment [15]; 101% in [16]; 92% in experiment [17]; 75% in experiment [18]. Besides, the residual activity in experiment [19] was determined as 98%; in [20], 113%.
Regarding `COc1ccc(OC)c2c(=S)c3ccccc3[nH]c12`, the residual activity in experiment [1] was found to be 95%; in experiment [2] it was 83%; in [3], 108%; in experiment [4] it was 88%; in [5], 106%; in experiment [6] it was 68%. The residual activity came to 99% in experiment [7]; 77% in experiment [8]; 101% in experiment [9]; 74% in experiment [10]; 103% in experiment [11]; 79% in experiment [12]. Moreover, the residual activity in [13] was determined as 81%; in experiment [14], 97%; in experiment [15] it was 99%; in [16], 74%; in [17] it was 90%; in experiment [18], 81%. The residual activity came to 109% in [19] and 105% in [20].
